# Measurements reported in the supplement of paper PMC8728848.
# About 410 targets per protein were measured; listed, in parts, are those with the strongest signals and a random draw of the rest.
# Experiments:
# Assay in all cases: glycan array binding signal (z-score within array); higher = stronger binding
# Details in all cases: glycan notation: IUPAC condensed, linker removed
# [1] = target: Fuc(a1-2)Gal(b1-4)[Fuc(a1-3)]GlcNAc(b1-3)Gal(b1-4)[Fuc(a1-3)]GlcNAc
# How it was run: (§1)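 Columns mapping to the same glycan were averaged after glycan names were converted to IUPAC-condensed notation. The data come from 3228 arrays in the Consortium for Functional Glycomics database, limited to those with an available protein sequence. Binding is reported as a within-array Z-score averaged across arrays of one protein sequence and across linkers.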
# Fuc(a1-2)[Gal(a1-3)]Gal = target: Fuc(a1-2)[Gal(a1-3)]Gal
# How it was run: as §1
# [2] = target: Fuc(a1-2)[GalNAc(a1-3)]Gal(b1-4)Glc
# How it was run: as §1
# [3] = target: Fuc(a1-3)[Gal(b1-4)]GlcNAc
# How it was run: as §1
# Fuc(b1-3)GlcNAc = target: Fuc(b1-3)GlcNAc
# How it was run: as §1
# Gal(a1-3)Gal = target: Gal(a1-3)Gal
# How it was run: as §1
# [4] = target: Gal(b1-3)[Neu5Ac(a2-6)]GalNAc
# How it was run: as §1
# [5] = target: Gal(b1-3)[Neu5Ac(a2-6)]GlcNAc(b1-6)Gal(b1-4)Glc
# How it was run: as §1
# [6] = target: Gal(b1-4)GlcNAc(b1-3)Gal(b1-4)GlcNAc
# How it was run: as §1
# Gal3S6S(b1-4)GlcNAc6S = target: Gal3S6S(b1-4)GlcNAc6S
# How it was run: as §1
# [7] = target: GalNAc(b1-3)Gal(a1-4)Gal(b1-4)GlcNAc
# How it was run: as §1
# GalNAc(b1-4)GlcNAc = target: GalNAc(b1-4)GlcNAc
# How it was run: as §1
# Glc(b1-6)Glc = target: Glc(b1-6)Glc
# How it was run: as §1
# GlcA(b1-3)Gal = target: GlcA(b1-3)Gal
# How it was run: as §1
# GlcA(b1-6)Gal = target: GlcA(b1-6)Gal
# How it was run: as §1
# GlcNAc(b1-3)Gal = target: GlcNAc(b1-3)Gal
# How it was run: as §1
# [8] = target: GlcNAc(b1-3)Gal(b1-4)GlcNAc(b1-3)Gal(b1-4)GlcNAc
# How it was run: as §1
# Kdn(a2-3)Gal(b1-4)GlcNAc = target: Kdn(a2-3)Gal(b1-4)GlcNAc
# How it was run: as §1
# Man(b1-4)GlcNAc = target: Man(b1-4)GlcNAc
# How it was run: as §1
# [9] = target: Neu5Ac(a2-3)Gal(b1-3)[Fuc(a1-4)]GlcNAc
# How it was run: as §1
# [10] = target: Neu5Ac(a2-3)Gal(b1-4)GlcNAc(b1-3)Gal(b1-4)GlcNAc(b1-3)Gal(b1-4)GlcNAc
# How it was run: as §1
# [11] = target: Neu5Ac(a2-3)[GalNAc(b1-4)]Gal(b1-4)GlcNAc
# How it was run: as §1
# Neu5Ac(a2-8)Neu5Ac = target: Neu5Ac(a2-8)Neu5Ac
# How it was run: as §1
# [12] = target: Neu5Gc(a2-3)Gal(b1-3)[Fuc(a1-4)]GlcNAc
# How it was run: as §1
# [13] = target: Neu5Gc(a2-3)Gal(b1-4)GlcNAc
# How it was run: as §1
# [14] = target: Neu5Gc(a2-6)Gal(b1-4)GlcNAc
# How it was run: as §1
binder,measurement,setting,value
"AICL (Homo sapiens), Q92478 (protein) MMTKHKKCFIIVGVLITTNIITLIVKLTRDSQSLCPYDWIGFQNKCYYFSKEEGDWNSSKYNCSTQHADLTIIDNIEEMNFLRRYKCSSDHWIGLKMAKNRTGQWVDGATFTKSFGMRGSEGCAYLSDDGAATARCYTERKWICRKRIH",glycan array binding signal (z-score),[1],-0.049
same,glycan array binding signal (z-score),Fuc(a1-2)[Gal(a1-3)]Gal,-0.508
same,glycan array binding signal (z-score),[2],-0.265
same,glycan array binding signal (z-score),[3],-0.169
same,glycan array binding signal (z-score),Fuc(b1-3)GlcNAc,-0.469
same,glycan array binding signal (z-score),Gal(a1-3)Gal,-0.224
same,glycan array binding signal (z-score),[4],-0.085
same,glycan array binding signal (z-score),[5],-0.359
same,glycan array binding signal (z-score),[6],-0.439
same,glycan array binding signal (z-score),Gal3S6S(b1-4)GlcNAc6S,5.26
same,glycan array binding signal (z-score),[7],-0.363
same,glycan array binding signal (z-score),GalNAc(b1-4)GlcNAc,-0.322
same,glycan array binding signal (z-score),Glc(b1-6)Glc,-0.395
same,glycan array binding signal (z-score),GlcA(b1-3)Gal,5.65
same,glycan array binding signal (z-score),GlcA(b1-6)Gal,4.6
same,glycan array binding signal (z-score),GlcNAc(b1-3)Gal,-0.329
same,glycan array binding signal (z-score),[8],-0.374
same,glycan array binding signal (z-score),Kdn(a2-3)Gal(b1-4)GlcNAc,2.06
same,glycan array binding signal (z-score),Man(b1-4)GlcNAc,-0.401
same,glycan array binding signal (z-score),[9],-0.312
same,glycan array binding signal (z-score),[10],-0.415
same,glycan array binding signal (z-score),[11],-0.3
same,glycan array binding signal (z-score),Neu5Ac(a2-8)Neu5Ac,0.384
same,glycan array binding signal (z-score),[12],-0.323
same,glycan array binding signal (z-score),[13],0.329
same,glycan array binding signal (z-score),[14],-0.267
